# Laboratory results published in PubChem BioAssay (EPA / NIEHS).
# Records with an inconclusive call do not appear. Calls of active or inactive are those of the source. The calls were made as follows: active = hit-call score of the fitted dose curve at least 0.9, where 1 is the maximum; inconclusive = response in the unintended direction; inactive = score below 0.9.
# Assays:
# [1] = biological target: human Histamine 1 Receptor (H1), HRH1 (gene 3269) (UniProt P35367); assay: NVS_GPCR_hH1: NovaScreen (NVS) G Protein-Coupled Receptor Assay for human Histamine 1 Receptor (H1) (AID 2283268)
# Outline: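 Filter-based scintillation detection of radioligand binding to human H1, 1 h incubation; chemicals screened in duplicate at 25 uM, then concentration-response; signal loss relative to DMSO taken as activity.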
# [2] = biological target: Muscarinic acetylcholine receptor M1 (Homo sapiens) (UniProt P11229); assay: NVS_GPCR_hM1: NovaScreen (NVS) G Protein-Coupled Receptor Assay for human Muscarinic, M1 Receptor (AID 2283270)
# Protocol: (§1) NVS_GPCR_hM1 is a biochemical, single-readout assay that uses extracted gene-proteins from CHO in a cell-free assay. Measurements were taken 1 hour after chemical dosing in a 96-well plate.NVS_GPCR_hM1 is one of one assay component(s) measured or calculated from the NVS_GPCR_hM1 assay. It is designed to make measurements of radioligand binding, a form of binding reporter, as detected with scintillation counting signals by Filter-based radiodetection technology.Data from the assay component NVS_GPCR_hM1 was analyzed into 1 assay endpoint. This assay endpoint, NVS_GPCR_hM1, was analyzed in the positive analysis fitting direction relative to DMSO as the negative control and baseline of activity. Using a type of binding reporter, loss-of-signal activity can be used to understand changes in the binding as they relate to the gene CHRM1. Furthermore, this assay endpoint can be referred to as a primary readout, because the performed assay has only produced 1 assay endpoint. To generalize the intended target to other relatable targets, this assay endpoint is annotated to the gpcr intended target family, where the subfamily is rhodopsin-like receptor.
# (§2) Binding assays used specific radioligands (tritiated, iodinated) with non-radioactive competitive displacement ligands in agonist or antagonist protocols (as indicated) and various reference compounds and inhibitors to titrate specific binding to receptors and transporters. Most enzyme assays (CYPs, kinases, phosphatases, proteases, HDACs) used recombinant protein and specific substrates (fluorescence mostly, some colorimetric and radioactive) and inhibitors, followed by a biochemical separation of substrate and product. All assays for the biochemical HTS were initially run in duplicate at a single concentration (10 uM for CYP450 assays and 25 uM for all others). […] Each assay was run with positive and negative controls, and concurrent controls on every plate. The follow-up (secondary) screen tested active chemical-pairs in concentration series, as well as a few additional assays not tested in the primary screen, some selected negative inactives, and several cases re-run in the concentration series for confirmatory purposes.
# [3] = biological target: human Leukotriene B4 Receptor 1 (LTB4-BLT1), LTB4R (gene 1241) (UniProt Q15722); assay: NVS_GPCR_hLTB4_BLT1: NovaScreen (NVS) G Protein-Coupled Receptor Assay for human Leukotriene B4 Receptor 1 (LTB4-BLT1) (AID 2283271)
# Protocol: as §1, with “NVS_GPCR_hLTB4_BLT1” for “NVS_GPCR_hM1”, “Human neutrophils” for “CHO”, “48-well plate.NVS_GPCR_hLTB4_BLT1” for “96-well plate.NVS_GPCR_hM1”, “NVS_GPCR_hLTB4_BLT1,” for “NVS_GPCR_hM1,”, “LTB4R.” for “CHRM1.”
# Binding assays used specific radioligands (tritiated, iodinated) with non-radioactive competitive displacement ligands in agonist or antagonist protocols (as indicated) and various reference compounds and inhibitors to titrate specific binding to receptors and transporters. Most enzyme assays (CYPs, kinases, phosphatases, proteases, HDACs) used recombinant protein and specific substrates (fluorescence mostly, some colorimetric and radioactive) and inhibitors, followed by a biochemical separation of substrate and product. All assays for the biochemical HTS were initially run in duplicate at a single concentration (10 uM for CYP450 assays and 25 uM for all others). Assay-chemical combinations meeting a pre-defined threshold (e.g., 30% inhibition and other criteria defined below) were then run in singleton concentration-response format with maximum concentration of 20 uM for CYPs and 50 uM for all others. Each assay was run with positive and negative controls, and concurrent controls on every plate. The follow-up (secondary) screen tested active chemical-pairs in concentration series, as well as a few additional assays not tested in the primary screen, some selected negative inactives, and several cases re-run in the concentration series for confirmatory purposes.
# [4] = biological target: Muscarinic acetylcholine receptor M3 (Homo sapiens) (UniProt P20309); assay: NVS_GPCR_hM3: NovaScreen (NVS) G Protein-Coupled Receptor Assay for human Muscarinic, M3 Receptor (AID 2283272)
# Protocol: as §1, with “NVS_GPCR_hM3” for “NVS_GPCR_hM1”, “plate.NVS_GPCR_hM3” for “plate.NVS_GPCR_hM1”, “NVS_GPCR_hM3,” for “NVS_GPCR_hM1,”, “CHRM3.” for “CHRM1.”
# as §2
# [5] = biological target: Muscarinic acetylcholine receptor M2 (Homo sapiens) (UniProt P08172); assay: NVS_GPCR_hM2: NovaScreen (NVS) G Protein-Coupled Receptor Assay for human Muscarinic, M2 Receptor (AID 2283273)
# Outline: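 Radioligand competition binding, cell-free, receptor from CHO; 1 h incubation; scintillation detection. Primary testing at 25 uM in duplicate.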
# [6] = biological target: human Muscarinic, M4 Receptor, CHRM4 (gene 1132) (UniProt P08173); assay: NVS_GPCR_hM4: NovaScreen (NVS) G Protein-Coupled Receptor Assay for human Muscarinic, M4 Receptor (AID 2283274)
# Outline: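 Filter-based scintillation counting of radioligand bound to CHO-expressed human M4 preparations after 1 h; loss of signal fitted versus DMSO. Initial duplicate testing at 25 uM, concentration-response follow-up for actives.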
# [7] = biological target: Muscarinic acetylcholine receptor M5 (Homo sapiens) (UniProt P08912); assay: NVS_GPCR_hM5: NovaScreen (NVS) G Protein-Coupled Receptor Assay for human Muscarinic, M5 Receptor (AID 2283275)
# Outline: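 Chemicals passing a primary duplicate screen at 25 uM were run as singleton concentration series, maximum 50 uM. Displacement of a specific radioligand from CHO-extracted receptor was read by filter scintillation after 1 h, relative to DMSO.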
# [8] = biological target: human Neuropeptide Receptor Y1 (NPY1), NPY1R (gene 4886) (UniProt P25929); assay: NVS_GPCR_hNPY1: NovaScreen (NVS) G Protein-Coupled Receptor Assay for human Neuropeptide Receptor Y1 (NPY1) (AID 2283276)
# Protocol: as §1, with “NVS_GPCR_hNPY1” for “NVS_GPCR_hM1”, “SK-N-MC” for “CHO”, “plate.NVS_GPCR_hNPY1” for “plate.NVS_GPCR_hM1”, “NVS_GPCR_hNPY1,” for “NVS_GPCR_hM1,”, “Using a type of binding reporter, loss-of-signal activity can be used to understand changes in the binding as they relate to the gene CHRM1.” left out, “To generalize the intended target to other relatable targets, this assay endpoint is annotated to the gpcr intended target family, where the subfamily is rhodopsin-like receptor.” left out
# Binding assays used specific radioligands (tritiated, iodinated) with non-radioactive competitive displacement ligands in agonist or antagonist protocols (as indicated) and various reference compounds and inhibitors to titrate specific binding to receptors and transporters. Most enzyme assays (CYPs, kinases, phosphatases, proteases, HDACs) used recombinant protein and specific substrates (fluorescence mostly, some colorimetric and radioactive) and inhibitors, followed by a biochemical separation of substrate and product. […]
# [9] = biological target: D(1A) dopamine receptor (Homo sapiens) (UniProt P21728); assay: NVS_GPCR_hDRD1: NovaScreen (NVS) G Protein-Coupled Receptor Assay for human Dopamine Receptor D1 (DRD1) (AID 2283269)
# Outline: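 Radioligand displacement binding on membranes/protein extracted from HEK293 expressing human D1, cell-free; read 1 h after dosing by filter-based scintillation counting. Primary screen in duplicate at 25 uM, actives followed up in concentration series; signal loss versus DMSO baseline.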
# [10] = biological target: human Endothelin Receptor Type B (ETB), EDNRB (gene 1910) (UniProt P24530); assay: NVS_GPCR_hETB: NovaScreen (NVS) G Protein-Coupled Receptor Assay for human Endothelin Receptor Type B (ETB) (AID 2283267)
# Outline: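 Filter-based scintillation readout of radioligand displacement, 4 h, using membranes from human astrocytoma cells. Actives from a 25 uM duplicate screen were retested in concentration-response (top 50 uM) relative to DMSO baseline.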
# human Histamine 1 Receptor (H1), HRH1 (gene 3269), sequence (P35367 whole entry, looked up): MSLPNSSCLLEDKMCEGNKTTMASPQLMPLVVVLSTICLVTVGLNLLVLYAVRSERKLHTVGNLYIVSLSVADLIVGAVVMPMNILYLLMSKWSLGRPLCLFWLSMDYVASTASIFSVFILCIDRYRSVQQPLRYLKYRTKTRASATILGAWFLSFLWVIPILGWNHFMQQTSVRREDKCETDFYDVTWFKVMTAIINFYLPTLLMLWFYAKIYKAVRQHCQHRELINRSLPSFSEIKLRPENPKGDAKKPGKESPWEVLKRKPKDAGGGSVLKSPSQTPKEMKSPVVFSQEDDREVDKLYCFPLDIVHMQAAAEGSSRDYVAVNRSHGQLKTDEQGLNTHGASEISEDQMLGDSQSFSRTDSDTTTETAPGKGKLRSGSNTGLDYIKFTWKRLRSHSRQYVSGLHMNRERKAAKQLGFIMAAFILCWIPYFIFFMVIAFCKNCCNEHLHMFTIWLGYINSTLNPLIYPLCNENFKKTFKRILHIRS
# Muscarinic acetylcholine receptor M1 (Homo sapiens), sequence (P11229 whole entry, looked up): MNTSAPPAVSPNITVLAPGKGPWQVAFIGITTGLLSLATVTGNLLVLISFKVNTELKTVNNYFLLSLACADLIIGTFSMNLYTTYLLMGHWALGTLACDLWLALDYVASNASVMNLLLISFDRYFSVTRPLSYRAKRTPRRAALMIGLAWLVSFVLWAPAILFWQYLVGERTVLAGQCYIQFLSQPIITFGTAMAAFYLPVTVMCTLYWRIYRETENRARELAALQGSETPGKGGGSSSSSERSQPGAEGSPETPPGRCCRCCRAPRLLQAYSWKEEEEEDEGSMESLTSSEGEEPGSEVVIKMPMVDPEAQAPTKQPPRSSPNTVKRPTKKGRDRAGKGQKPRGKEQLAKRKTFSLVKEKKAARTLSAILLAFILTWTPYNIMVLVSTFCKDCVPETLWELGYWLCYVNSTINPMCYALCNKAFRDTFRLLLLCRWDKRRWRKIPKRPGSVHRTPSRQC
# D(1A) dopamine receptor (Homo sapiens), sequence (P21728 whole entry, looked up): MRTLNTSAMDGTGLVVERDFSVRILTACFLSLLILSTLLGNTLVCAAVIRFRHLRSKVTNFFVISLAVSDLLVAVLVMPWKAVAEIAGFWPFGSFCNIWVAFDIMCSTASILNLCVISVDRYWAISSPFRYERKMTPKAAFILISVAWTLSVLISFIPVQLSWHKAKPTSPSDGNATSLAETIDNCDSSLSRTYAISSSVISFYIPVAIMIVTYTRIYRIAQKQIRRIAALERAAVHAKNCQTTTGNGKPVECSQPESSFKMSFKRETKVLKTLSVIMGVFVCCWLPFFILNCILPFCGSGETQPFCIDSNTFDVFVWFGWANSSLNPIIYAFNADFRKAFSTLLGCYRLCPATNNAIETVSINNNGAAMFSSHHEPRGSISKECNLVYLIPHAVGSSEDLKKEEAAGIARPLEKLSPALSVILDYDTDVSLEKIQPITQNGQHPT
# Muscarinic acetylcholine receptor M5 (Homo sapiens), sequence (P08912 whole entry, looked up): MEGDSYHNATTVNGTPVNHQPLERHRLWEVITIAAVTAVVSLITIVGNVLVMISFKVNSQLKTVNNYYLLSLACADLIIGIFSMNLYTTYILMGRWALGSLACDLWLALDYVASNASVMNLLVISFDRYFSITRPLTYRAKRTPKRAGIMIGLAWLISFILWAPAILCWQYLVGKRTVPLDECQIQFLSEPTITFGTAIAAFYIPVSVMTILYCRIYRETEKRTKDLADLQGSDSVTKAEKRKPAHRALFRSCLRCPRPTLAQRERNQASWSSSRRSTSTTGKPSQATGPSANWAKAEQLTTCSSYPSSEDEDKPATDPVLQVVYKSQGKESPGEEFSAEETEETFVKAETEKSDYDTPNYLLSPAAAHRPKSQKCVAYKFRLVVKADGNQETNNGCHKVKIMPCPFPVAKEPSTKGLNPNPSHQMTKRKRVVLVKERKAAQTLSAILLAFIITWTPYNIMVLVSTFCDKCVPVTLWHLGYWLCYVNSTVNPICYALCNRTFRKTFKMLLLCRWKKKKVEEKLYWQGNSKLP
# human Endothelin Receptor Type B (ETB), EDNRB (gene 1910), sequence (P24530 whole entry, looked up): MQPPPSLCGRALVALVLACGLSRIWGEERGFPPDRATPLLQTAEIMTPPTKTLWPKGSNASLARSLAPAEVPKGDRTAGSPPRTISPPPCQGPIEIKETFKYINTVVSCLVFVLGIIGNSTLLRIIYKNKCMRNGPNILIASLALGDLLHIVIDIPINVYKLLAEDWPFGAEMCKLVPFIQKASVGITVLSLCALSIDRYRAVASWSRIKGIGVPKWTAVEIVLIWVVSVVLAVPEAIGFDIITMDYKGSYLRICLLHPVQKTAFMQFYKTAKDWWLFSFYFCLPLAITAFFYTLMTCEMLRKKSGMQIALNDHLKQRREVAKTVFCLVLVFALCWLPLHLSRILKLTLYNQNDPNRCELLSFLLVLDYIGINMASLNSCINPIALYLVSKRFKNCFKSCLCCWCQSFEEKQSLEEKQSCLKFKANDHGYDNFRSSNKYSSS
# Muscarinic acetylcholine receptor M2 (Homo sapiens), sequence (P08172 whole entry, looked up): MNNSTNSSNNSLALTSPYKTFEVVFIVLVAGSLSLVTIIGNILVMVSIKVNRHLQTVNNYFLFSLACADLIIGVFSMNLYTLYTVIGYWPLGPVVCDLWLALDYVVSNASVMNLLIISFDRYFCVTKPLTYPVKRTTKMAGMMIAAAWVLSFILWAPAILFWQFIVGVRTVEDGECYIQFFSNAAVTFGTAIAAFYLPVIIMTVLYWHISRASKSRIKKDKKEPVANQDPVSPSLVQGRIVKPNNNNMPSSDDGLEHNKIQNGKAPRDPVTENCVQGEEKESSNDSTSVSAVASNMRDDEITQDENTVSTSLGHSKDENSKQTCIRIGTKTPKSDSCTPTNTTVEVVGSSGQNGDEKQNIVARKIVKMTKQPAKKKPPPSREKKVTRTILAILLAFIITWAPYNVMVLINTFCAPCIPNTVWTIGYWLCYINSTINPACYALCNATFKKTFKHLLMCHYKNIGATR
# human Muscarinic, M4 Receptor, CHRM4 (gene 1132), sequence (P08173 whole entry, looked up): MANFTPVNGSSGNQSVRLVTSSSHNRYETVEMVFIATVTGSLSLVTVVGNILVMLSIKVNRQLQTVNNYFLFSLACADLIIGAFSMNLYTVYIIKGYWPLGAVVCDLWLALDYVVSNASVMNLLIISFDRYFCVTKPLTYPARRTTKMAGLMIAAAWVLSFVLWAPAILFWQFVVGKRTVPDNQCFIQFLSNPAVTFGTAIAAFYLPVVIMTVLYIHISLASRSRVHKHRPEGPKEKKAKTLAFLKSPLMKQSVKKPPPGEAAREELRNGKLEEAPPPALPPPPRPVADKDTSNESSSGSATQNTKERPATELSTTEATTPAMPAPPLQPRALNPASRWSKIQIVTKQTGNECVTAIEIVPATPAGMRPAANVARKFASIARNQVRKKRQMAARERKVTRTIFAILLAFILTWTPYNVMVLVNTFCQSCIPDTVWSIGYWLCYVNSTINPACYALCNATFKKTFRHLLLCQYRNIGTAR
# human Leukotriene B4 Receptor 1 (LTB4-BLT1), LTB4R (gene 1241), sequence (Q15722 whole entry, looked up): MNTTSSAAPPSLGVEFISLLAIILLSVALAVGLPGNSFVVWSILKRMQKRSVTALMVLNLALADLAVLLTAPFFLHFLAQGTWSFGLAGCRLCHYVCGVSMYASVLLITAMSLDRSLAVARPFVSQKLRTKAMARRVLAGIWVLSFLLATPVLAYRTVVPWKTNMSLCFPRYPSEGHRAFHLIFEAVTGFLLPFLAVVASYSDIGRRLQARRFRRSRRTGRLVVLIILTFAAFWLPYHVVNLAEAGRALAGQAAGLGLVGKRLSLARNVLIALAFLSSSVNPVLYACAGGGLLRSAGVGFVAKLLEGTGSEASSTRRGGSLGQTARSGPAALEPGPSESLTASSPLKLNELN
# Muscarinic acetylcholine receptor M3 (Homo sapiens), sequence (P20309 whole entry, looked up): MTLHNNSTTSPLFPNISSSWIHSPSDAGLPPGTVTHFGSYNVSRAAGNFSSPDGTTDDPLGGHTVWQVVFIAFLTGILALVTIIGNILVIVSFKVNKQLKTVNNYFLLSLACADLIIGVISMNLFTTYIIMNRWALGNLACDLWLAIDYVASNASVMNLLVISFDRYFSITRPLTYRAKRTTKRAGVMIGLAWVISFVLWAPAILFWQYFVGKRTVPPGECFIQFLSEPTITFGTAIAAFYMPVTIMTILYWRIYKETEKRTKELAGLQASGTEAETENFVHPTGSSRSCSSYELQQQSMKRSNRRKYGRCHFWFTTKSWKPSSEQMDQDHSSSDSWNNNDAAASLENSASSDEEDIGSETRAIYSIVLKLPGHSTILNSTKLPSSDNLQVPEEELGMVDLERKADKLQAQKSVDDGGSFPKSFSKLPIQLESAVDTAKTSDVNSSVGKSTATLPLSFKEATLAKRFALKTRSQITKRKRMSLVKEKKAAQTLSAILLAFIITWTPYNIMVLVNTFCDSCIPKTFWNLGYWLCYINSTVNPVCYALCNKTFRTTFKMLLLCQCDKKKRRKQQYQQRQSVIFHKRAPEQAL
# human Neuropeptide Receptor Y1 (NPY1), NPY1R (gene 4886), sequence (P25929 whole entry, looked up): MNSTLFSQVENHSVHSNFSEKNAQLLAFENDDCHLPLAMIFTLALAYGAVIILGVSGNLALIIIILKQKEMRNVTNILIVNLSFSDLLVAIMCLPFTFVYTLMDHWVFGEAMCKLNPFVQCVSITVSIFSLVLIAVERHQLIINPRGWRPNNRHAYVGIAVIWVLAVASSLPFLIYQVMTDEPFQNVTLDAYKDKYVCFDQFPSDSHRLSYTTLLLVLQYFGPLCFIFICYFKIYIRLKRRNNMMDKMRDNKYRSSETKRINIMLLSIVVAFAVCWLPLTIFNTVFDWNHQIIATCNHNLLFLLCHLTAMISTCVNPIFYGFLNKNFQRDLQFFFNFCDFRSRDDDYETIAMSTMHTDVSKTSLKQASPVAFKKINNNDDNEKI
smiles,measurement,setting,value
CCCN(C1CCN(C(=O)C2CCNCC2)CC1)[C@@H]1CCc2ccc(OC)cc2C1,AC50,[1],12.1 µM (active)
same,AC50,[2],0.00229 µM (active)
same,outcome,[3],inactive
same,AC50,[4],0.00453 µM (active)
same,AC50,[5],0.00539 µM (active)
same,AC50,[6],0.00683 µM (active)
same,AC50,[7],0.0807 µM (active)
CN(C)c1ccc(N=NS(=O)(=O)O)cc1,outcome,[7],inactive
same,outcome,[8],inactive
O=C(OC[C@H]1O[C@@H](OC(=O)c2cc(O)c(O)c(OC(=O)c3cc(O)c(O)c(O)c3)c2)[C@H](OC(=O)c2cc(O)c(O)c(OC(=O)c3cc(O)c(O)c(O)c3)c2)[C@@H](OC(=O)c2cc(O)c(O)c(OC(=O)c3cc(O)c(O)c(O)c3)c2)[C@@H]1OC(=O)c1cc(O)c(O)c(OC(=O)c2cc(O)c(O)c(O)c2)c1)c1cc(O)c(O)c(OC(=O)c2cc(O)c(O)c(O)c2)c1,outcome,[9],inactive
CCOc1cccc(-n2cc(C(=O)N3CCN(c4cc(C(=O)O)c5ccccc5c4)CC3)nc2-c2ccc(C)cc2)c1,AC50,[1],23.8 µM (active)
same,AC50,[9],17.1 µM (active)
same,AC50,[6],26.1 µM (active)
O=C(O)CC(O)C(=O)O (configuration not stated),outcome,[5],inactive
Cc1ccc(S(=O)(=O)O)cc1C,outcome,[3],inactive
CCCCC(CC)COC(=O)CCCCCCCCC(=O)OCC(CC)CCCC (configuration not stated),outcome,[10],inactive
COc1cccc(-c2ccc(/C=C\CN3CCCCCC3)cc2Cl)c1,AC50,[1],11.1 µM (active)
same,AC50,[9],12.6 µM (active)
same,AC50,[2],5.57 µM (active)
same,AC50,[3],14.5 µM (active)
same,AC50,[4],2.41 µM (active)
same,AC50,[5],0.427 µM (active)
same,AC50,[6],1.22 µM (active)
same,AC50,[7],6.57 µM (active)
Cc1[nH]cnc1C[C@H]1CCc2c(C)c3ccccc3n2C1=O,outcome,[10],inactive
same,AC50,[1],4.88 µM (active)
same,outcome,[2],inactive
same,outcome,[3],inactive
same,AC50,[4],15.5 µM (active)
same,outcome,[6],inactive
same,AC50,[7],11.9 µM (active)
COCCOc1cc2cc(C(=O)NC3CCN(C(C)C)CC3)n(CC(=O)Nc3ccc(Cl)cn3)c2cn1,outcome,[6],inactive
same,outcome,[7],inactive
CNS(=O)(=O)c1cc(C(=O)N2CCC(CCN3C4CCC3CC(n3c(C)nc5ccccc53)C4)(c3cccc(F)c3)CC2)c(Cl)cc1F (configuration not stated),AC50,[9],15.8 µM (active)
same,AC50,[5],9.16 µM (active)
same,outcome,[7],inactive
O=C(CCCCCCCCc1cccnc1)N1CCC(C=C(c2ccccc2)c2ccccc2)CC1,outcome,[10],inactive
same,outcome,[4],inactive
CCOC(=O)c1ccc(C2CCC(NC[C@H](O)COc3ccc(O)c(NS(C)(=O)=O)c3)CC2)cc1 (some centres not stated),AC50,[1],18.6 µM (active)
same,AC50,[9],21.9 µM (active)
same,AC50,[2],12.7 µM (active)
same,AC50,[4],18 µM (active)
same,AC50,[5],4.31 µM (active)
same,AC50,[6],11.9 µM (active)
same,AC50,[7],3.42 µM (active)
O=c1[nH]c2ccc(S(=O)CCN3CCC(Cc4ccc(F)cc4)CC3)cc2o1 (configuration not stated),AC50,[1],0.522 µM (active)
same,AC50,[9],1.23 µM (active)
CCN(C(=O)c1cc(C)cc(OC[C@H](C)Nc2ccncc2)c1)C(C)C,AC50,[3],5.9 µM (active)
same,AC50,[4],16.9 µM (active)
same,AC50,[5],10.6 µM (active)
same,AC50,[6],11.3 µM (active)
Nc1ccc(Nc2ccccc2)cc1,AC50,[9],17.6 µM (active)
same,AC50,[4],25 µM (active)
same,AC50,[5],25 µM (active)
same,AC50,[6],16.6 µM (active)
same,outcome,[7],inactive
CCC(C)(C)C(=O)O[C@H]1C[C@@H](C)C=C2C=C[C@H](C)[C@H](CC[C@@H]3C[C@@H](O)CC(=O)O3)[C@H]21,outcome,[9],inactive
CC[C@H]1CC[C@H](NCc2cc3c(cc2OC)[C@H]2C[C@H]2C(=O)N3C)[C@H](c2ccccc2)N1,AC50,[2],1.47 µM (active)
same,AC50,[4],12.3 µM (active)
same,AC50,[5],0.835 µM (active)
same,AC50,[6],2.31 µM (active)
same,AC50,[7],7.73 µM (active)
O=P(OC(CCl)CCl)(OC(CCl)CCl)OC(CCl)CCl,AC50,[1],19.8 µM (active)
same,outcome,[9],inactive
Cn1c(=O)cc(Oc2ccc(F)cc2F)c2cnc(NCC(C)(C)O)nc21,AC50,[1],6.95 µM (active)
CCc1cc(SCc2sc(-c3ccc(C(F)(F)F)cc3)nc2CN2CCN(c3ccc(OC)cc3)CC2)ccc1OCC(=O)O,AC50,[1],25 µM (active)
same,AC50,[9],11.5 µM (active)
same,AC50,[3],37.3 µM (active)
same,AC50,[6],35.7 µM (active)
same,AC50,[7],9.13 µM (active)
CCOC(=O)COc1ccc2c(c1)CC(NCC(O)c1cccc(Cl)c1)CC2 (configuration not stated),AC50,[1],20.1 µM (active)
same,AC50,[9],22.9 µM (active)
same,AC50,[2],4.73 µM (active)
same,AC50,[4],3.78 µM (active)
same,AC50,[5],3.68 µM (active)
same,AC50,[6],1.92 µM (active)
same,AC50,[7],3.75 µM (active)
